Inconclusive results are not listed. Entries that show only a call come without a potency. The source made the active and inactive calls. Calls follow the shape of the dose curve; as a rule, active = well fitted inhibition curve with a large enough effect; inconclusive = small, poorly fitted or top-dose-only effect; inactive = flat fitted curve, though single readings scatter.
Experiment: P-glycoprotein substrates identified in KB-8-5-11 adenocarcinoma cell line, qHTS therapeutic library screen (AID 1346987); also: nearly all actives have a fitted effect of over 65% in size
Details: KB-8-5-11 (P-gp overexpressing) viability, CellTiter-Glo, 72 h; series mostly up to 44.5 µM
Summary of the method: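 Compounds are pinned in dose-response onto KB-8-5-11 cells (500 cells/well, colchicine-free medium) and left 72 h at 37 degree C. CellTiter-Glo luminescence then yields AC50 values.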

Compound | Potency | activity change, negative = cytotoxicity | outcome
CC(C)(O)/C=C/C(=O)[C@](C)(O)[C@H]1[C@H](O)C[C@@]2(C)[C@@H]3CC=C4[C@@H](C=C(O[C@@H]5O[C@H](CO)[C@@H](O)[C@H](O)[C@H]5O)C(=O)C4(C)C)[C@]3(C)C(=O)C[C@]12C | inactive | – | –
CC1(C)CC=C(C#Cc2ccccc2)c2cc(/C=C/c3ccc(C(=O)O)cc3)ccc21 | inactive | – | –
Oc1ccccc1-c1cc(-c2ccccc2F)[nH]n1 | inactive | – | –
CN1CCN(C2=Nc3ccccc3Nc3ccc(O)cc32)CC1 | inactive | – | –
CC(C)c1ccc2c(c1)[C@H](O)CC1[C@@](C)(C(=O)O)CCC[C@]21C (some centres not stated) | inactive | – | –
C=C(C)[C@@H]1CC[C@]2(C(=O)O)CC[C@]3(C)C(CCC4[C@]5(C)C(CC[C@]43C)C(C)(C)[C@@H](O)[C@@H]5C(=O)O)C12 (some centres not stated) | inactive | – | –
CC(=O)OCC1OC(OC2COC(OC3COC(OC4C(OC5C(CO)OC(OC6CCC7(C)C(CCC8(C)C7CC=C7C9CC(C)(C)CCC9(C(=O)OC9OC(CO)C(O)C(O)C9OC9OCC(OC%10OCC(O)(CO)C%10O)C(O)C9O)C(O)CC78C)C6(C)C)C(O)C5O)OCC(O)C4O)C(O)C3O)C(O)C2O)C(OC(=O)/C=C/c2ccccc2)C(O)C1OC(C)=O (configuration not stated) | – | 0.531% [at 5.11 µM] (inactive) | –
COC(=O)C1=CO[C@@H](O[C@@H]2O[C@H](CO)[C@@H](O)[C@H](O)[C@H]2O)[C@H]2[C@@H]1[C@H](O)[C@H](O)[C@]2(C)O | inactive | – | –
CSC(=O)OCC1=C[C@@H]2OC(=O)C3=CO[C@@H](O[C@@H]4O[C@H](CO)[C@@H](O)[C@H](O)[C@H]4O)[C@H]1[C@@H]32 | inactive | – | –
COc1cc(/C=C/C(=O)O[C@@H]2C[C@@](O)(C(=O)O)C[C@@H](O)[C@@H]2O)ccc1O | inactive | – | –
CCC(C)C(=O)O[C@H]1[C@@H](O[C@H]2O[C@H](CO)[C@@H](O)[C@H](O)[C@H]2O)O[C@H](CO)[C@@H](O)[C@@H]1O (some centres not stated) | inactive | – | –
Cc1cccc(NC(=O)CN2CCC(c3ccccn3)CC2)c1 | inactive | – | –
CC1=C[C@H]2[C@@H](CC1=O)[C@H](C)C[C@H](O)[C@H]2C(C)C | inactive | – | –
CC1(C)CC[C@]2(C(=O)OC3OC(CO)C(O)C(O)C3O)CC[C@]3(C)C(=CCC4[C@@]5(C)C[C@@H](O)[C@H](OC6OC(C(=O)O)C(O)C(O)C6O)C(C)(C)C5CC[C@]43C)[C@@H]2C1 (some centres not stated) | – | 8.55% [at 9.29 µM] (inactive) | –
CC(=O)NC1CC(=O)C23C(=O)NC(Cc4c[nH]c5ccccc45)C2C(C)=C(C)C(O)C3/C=C/CC(C)/C=C(/C)C(O)C1O (configuration not stated) | inactive | – | –
OC[C@@]1(O)CO[C@H](OC[C@H]2O[C@@H](OC(CCCCc3ccc(O)cc3)CCc3ccc(O)cc3)[C@H](O[C@H]3OC[C@](O)(CO)[C@H]3O)[C@@H](O)[C@@H]2O)[C@@H]1O (some centres not stated) | inactive | – | –
COc1cc(C)c(C(=O)NC2C(C)OC(OC3CCC(C)C4C3C=C(C)C3/C(C)=C\CC/C(C)=C/C5(C)C=C(C(=O)O)C(C)CC56OC(=O)/C(=C(\O)C34C)C6=O)C(O)C2(C)O)c(O)c1 (configuration not stated) | – | – | inactive [at 9.29 µM]
Cc1ccc(Cl)cc1N(CC(=O)Nc1c(F)cccc1F)S(C)(=O)=O | inactive | – | –
CC1CC(=O)[C@]2(O)C(C(=O)OCCc3ccc(O)c(O)c3)=CO[C@@H](O[C@@H]3O[C@H](CO)[C@@H](O)[C@H](O)[C@H]3O)[C@H]12 (some centres not stated) | inactive | – | –
CC1=CC(=O)CC(C)(C)C1/C=C/C(C)OC1OC(COC2OCC(O)C(O)C2O)C(O)C(O)C1O (configuration not stated) | inactive | – | –
CC(=O)OC1C(O)/C(C)=C\C2C(OC(=O)c3ccccc3)C(C)CC2(OC(C)=O)C(OC(C)=O)C(C)/C=C/C(C)(C)C1OC(C)=O (configuration not stated) | inactive | – | –
CCC(C)/C=C(C)/C=C/C1=CC2=C(Cl)C(=O)C(C)(OC(C)=O)C(=O)C2=CN1C(CCCN=C(N)N)C(=O)O (configuration not stated) | inactive | – | –
Cc1nnc(-c2sc(NC(=O)[C@H](C(C)C)n3c(=O)[nH]c4ccccc4c3=O)nc2C)o1 | inactive | – | –
N[C@@H](CCNCc1ccc(Cl)cc1)C(=O)N1CCCCC1 | inactive | – | –
COCCN1CCC(C(=O)NO)(S(=O)(=O)c2ccc(Oc3ccc(OC(F)(F)F)cc3)cc2)CC1 | inactive | – | –
O=C(Nc1cc(-c2ccccc2)nn1-c1ccccc1)c1ccc([N+](=O)[O-])cc1 | inactive | – | –
CC1(C)CC[C@]2(C(=O)O[C@@H]3O[C@H](CO)[C@@H](O)[C@H](O)[C@H]3O)CC[C@]3(C)C(=CCC4[C@@]5(C)C[C@@H](O)[C@H](O)[C@@](C)(CO)C5[C@H](O)C[C@]43C)C2C1 (some centres not stated) | inactive | – | –
